Vif-A3F inh = inhibitors of Vif-A3F interaction; hit rate 0.2% among 390,000; HeLa A3F-eYFP + Vif (tagged APOBEC3F with the HIV-1 protein that degrades it), YFP fluorescence increase; Potency, µM (doses to about 46.1 µM); note: nearly all actives have a fitted effect of over 65% in size
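HeLa cells stably expressing A3F-eYFP plus Vif, plated and incubated overnight at 37 deg C, then exposed to compounds overnight at 37 deg C. Blocked degradation read as raised yellow fluorescence (Ex 488/Em 500-530).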
LDHA inh = inhibitors of human lactate dehydrogenase A; P00338; purified LDHA, NADH/diaphorase-resazurin fluorescence; stronger effect = lower value; activity change, % (values are at about 110 or 230 µM); hit rate 0.15% among 480,000; AID 1347041; in the data active = activity change below about -30%; inconclusive = mostly about -25% to -30%
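LDH5 2 nM; NADH 0.06 mM, pyruvate 0.2 mM; 200 mM Tris pH 7.4, EDTA, Tween-20; 5 min RT. Detection: diaphorase 0.133 mg/mL + resazurin 37 µM, fluorescence ex540/em590 at 0 and 20 min; normalized to enzyme-free and DMSO wells.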
Vif-A3G inh = Vif-A3G binding inhibition; Potency, µM (titrated, usually from 46.1 µM), hits mostly inhibitors; AID 602310; hit rate 0.076% among 410,000; Q9HC16; HeLa A3G-eYFP + Vif (tagged APOBEC3G with the HIV-1 protein that degrades it), YFP fluorescence, overnight; note: nearly all actives have a fitted effect of over 60% in size
Target sequence (Q9HC16 whole entry, looked up): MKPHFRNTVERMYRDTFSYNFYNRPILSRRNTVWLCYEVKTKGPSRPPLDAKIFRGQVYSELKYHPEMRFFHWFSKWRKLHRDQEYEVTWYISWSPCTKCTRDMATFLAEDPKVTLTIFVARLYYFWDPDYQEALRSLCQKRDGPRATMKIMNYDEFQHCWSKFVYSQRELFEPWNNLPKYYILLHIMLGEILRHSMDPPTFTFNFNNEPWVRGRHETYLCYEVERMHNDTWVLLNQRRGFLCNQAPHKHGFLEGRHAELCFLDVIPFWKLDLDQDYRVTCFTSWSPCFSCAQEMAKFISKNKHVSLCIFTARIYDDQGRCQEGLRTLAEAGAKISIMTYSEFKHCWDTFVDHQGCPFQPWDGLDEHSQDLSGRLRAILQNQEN
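Read-out is eYFP fluorescence (Ex 488/Em 500-530) from Vif-expressing HeLa A3G-eYFP cells; more signal means A3G escaped Vif-mediated degradation. Cells plated overnight, compound pinned in, incubated overnight at 37 deg C.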
pAkt inh = inhibitors of Akt phosphorylation | hit rate 0.32% among 360,000 | Neuro2A IGF-stimulated pAkt S473 HTRF, 20 min; stronger effect = lower value | AID 651550 | activity change, % for hits at 50 µM; in the data active = activity change below about -80%; inconclusive = mostly about -51% to -80%
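Neuro2A cells (4,500/well, DMEM with 0.5% FBS) were treated with compound at a single 50 µM final concentration, stimulated with 6 nM IGF for 20 min at 37 °C, and lysed. Phospho-Akt Ser473 was read by HTRF as 665/615 ratio ×10^4.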
PINK1 expr mod = modulators of PINK1 expression. PINK1 immunofluorescence, high-content cytometry, 24 h. Potency, µM (series often up to 76.6 µM), actives largely listed as activators. hit rate 0.2% among 410,000; active = well fitted activation curve with a large enough effect; inconclusive = small, poorly fitted or top-dose-only effect; cell line not stated here; note: nearly all actives have a fitted effect of over 65% in size
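Compound titrations (5 concentrations, 24 h) on a stable cell line; DMSO and CCCP controls. Endpoint: fixed-cell PINK1 immunofluorescence with mitochondrial, cell and nuclear markers, scanned by microplate cytometer.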
GRP78 ERSR act = induces the endoplasmic reticulum stress response in human glioma cells. Potency, µM, usual class: activators. hit rate 0.02% among 420,000. AID 602332. U87-MG GRP78 promoter luciferase reporter, 16 h; note: series mostly up to about 76 µM; nearly all actives have a fitted effect of over 35% in size
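Stably transfected U87-MG human glioma cells carrying a GRP78-based luminescent sensor were seeded at 1000 cells/well, pin-dosed with compounds and incubated 16 h. Luciferase reagent was then added, and end-point luminescence was read after 10 min at room temperature.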
Hits are given with their value; ! = a repeat was not active. A selection: hits, their analogues and other compounds. The true share with any hit is near 0.74%. Unless noted, calls come from the whole dose curve; as a rule, active = well fitted curve in the direction sought with a large enough effect; inconclusive = small, poorly fitted or top-dose-only effect, or another doubt; inactive = no such curve, though single readings can be large; an effect the other way counts as inactive or inconclusive.

COc1cc(/C=C2\SC(=Nc3ccccc3)NC2=O)cc(Cl)c1O was read as Vif-A3F inh inconclusive, LDHA inh inactive, Vif-A3G inh inconclusive, pAkt inh inactive, PINK1 expr mod inactive and GRP78 ERSR act inactive.
Screening COc1ccc(C2C(C(=O)c3ccco3)=C(O)C(=O)N2CCc2ccccc2)cc1OC (stereo not drawn) returned Vif-A3F inh inactive, LDHA inh inactive, Vif-A3G inh inactive, pAkt inh inactive, PINK1 expr mod inactive and GRP78 ERSR act inactive.
`Cc1cccc(C(=O)NNC(=O)c2cccc(C)c2)c1` gave Vif-A3F inh inactive, LDHA inh inactive, Vif-A3G inh inactive, pAkt inh inactive, PINK1 expr mod inactive and GRP78 ERSR act inactive.
`COc1ccc2[nH]c(C(=O)N3CCc4ccccc4C3)cc2c1` gave LDHA inh inactive.
Screening CC1=C(C(=O)N(C(C)C)C(C)C)CC(CC(=O)NC2CCCCC2)C(=O)N1Cc1ccccc1 (stereo not drawn) returned Vif-A3F inh inactive, LDHA inh -34, Vif-A3G inh inactive, pAkt inh inactive, PINK1 expr mod inactive and GRP78 ERSR act inactive.
`O=C(CN1CCCCC1)c1c[nH]c2ccccc12` gave Vif-A3F inh inactive, LDHA inh inactive, Vif-A3G inh inactive, pAkt inh inactive, PINK1 expr mod inactive and GRP78 ERSR act inactive.
`Cc1nc2ccc3nc(NC(=O)c4ccc(S(=O)(=O)N5CCOCC5)cc4)sc3c2s1` gave Vif-A3F inh inactive, LDHA inh inactive, Vif-A3G inh inactive, pAkt inh -100.3%, PINK1 expr mod inactive and GRP78 ERSR act inactive.
Screening CCC(Oc1ccc(F)cc1)C(=O)Nc1nc(-c2ccc(F)cc2)ns1 (stereo not drawn) returned Vif-A3F inh inconclusive, LDHA inh inactive, Vif-A3G inh inactive, PINK1 expr mod 28µM and GRP78 ERSR act inactive.
`O=C(NC1CCCCC1)c1cccc2c1C(=O)c1ccc(N3CCCC3)cc1S2(=O)=O` gave Vif-A3F inh inactive, LDHA inh inactive, Vif-A3G inh inactive, pAkt inh inactive, PINK1 expr mod inactive and GRP78 ERSR act inactive.
Screening CCCCOc1ccc2c(=O)c(-c3cc(C(=O)OC)oc3C)c(C)oc2c1 returned LDHA inh inactive.
For N#C/C(=N\Nc1cccc(Cl)c1)C(=O)c1ccccc1 the results were Vif-A3F inh inactive, LDHA inh inactive, Vif-A3G inh inactive, pAkt inh inactive, PINK1 expr mod 25µM and GRP78 ERSR act inactive.
COc1ccc(C(=O)N(Cc2c(F)cccc2Cl)c2ccccn2)cc1 was read as LDHA inh inactive.
CC(C)c1ccc(NC(=O)NC(=O)C(F)(F)F)cc1 was read as LDHA inh inactive.
COc1ccc(C2C(C(=O)c3ccco3)=C(O)C(=O)N2CCOCCO)cc1OC (stereo not drawn) was read as Vif-A3F inh inactive, LDHA inh inactive, Vif-A3G inh inactive, pAkt inh -85.2%, PINK1 expr mod inactive and GRP78 ERSR act inactive.
Screening CC(C)CCn1cnc2c1c(=O)n(CC(=O)Nc1cc(F)ccc1F)c(=O)n2Cc1ccccc1 returned LDHA inh inactive.
Screening COC(=O)Nc1ccc(Cl)c(Cl)c1 returned GRP78 ERSR act inactive.
Screening Cn1cc(/C=C/c2cc[n+](C)cc2)c2cc(F)ccc21 returned Vif-A3F inh inconclusive, LDHA inh inactive, Vif-A3G inh inconclusive, pAkt inh inactive, PINK1 expr mod 11µM and GRP78 ERSR act inactive.
For Cc1[nH]nc2c1/C(=N\O)CC(C)(C)C2 the results were Vif-A3F inh inactive, LDHA inh inactive, Vif-A3G inh inactive, pAkt inh inactive, PINK1 expr mod inactive and GRP78 ERSR act inactive.
COc1ccc(NC(=O)c2sc3nc(-c4cccnc4)ccc3c2N)cc1OC was read as Vif-A3F inh 5.6µM, LDHA inh inactive, Vif-A3G inh inconclusive, pAkt inh inactive, PINK1 expr mod inactive and GRP78 ERSR act inactive.
CCCN1Cc2cccc(C(=O)Nc3cc(Cl)ccc3Cl)c2C1=O was read as LDHA inh inactive.
`O=[N+]([O-])c1ccc(C=CC=Cc2ccccc2)cc1` gave Vif-A3F inh inactive, LDHA inh inactive, Vif-A3G inh inactive, pAkt inh inactive, PINK1 expr mod 32µM and GRP78 ERSR act inactive.
`CN(C)c1ccc(/C=C\C=C/c2ccnc3ccccc23)cc1` gave LDHA inh inactive, Vif-A3G inh inactive, PINK1 expr mod 11µM and GRP78 ERSR act inactive.
COc1ccc(S(=O)(=O)[C@H]2CS(=O)(=O)C[C@@H]2NCc2ccccn2)cc1 was read as LDHA inh inactive.
CCc1nc(C)ccc1OCC(=O)NCCCN(C)C was read as Vif-A3F inh inactive, LDHA inh -33, Vif-A3G inh inactive, pAkt inh inactive, PINK1 expr mod inactive and GRP78 ERSR act inactive.
`CC(=O)Cc1nsc(NC(=O)c2ccc(-c3cc(C(F)(F)F)ccc3Cl)o2)n1` gave Vif-A3F inh inactive, LDHA inh inactive, Vif-A3G inh inactive, pAkt inh inactive, PINK1 expr mod 5.01µM and GRP78 ERSR act inactive.
For Cc1cc(C(=O)CN2C(=O)NC(c3ccccc3)(c3ccccc3)C2=O)c(C)n1Cc1ccccc1 the results were Vif-A3F inh inactive, LDHA inh inactive, Vif-A3G inh inactive, pAkt inh -136%, PINK1 expr mod inactive and GRP78 ERSR act inactive.
`CN1CCc2c(c(N3CCOCC3)nc3sc(C(=O)N4CCOCC4)c(N)c23)C1` gave LDHA inh inactive.
Screening Cc1ccc2nccc(/C=C/c3ccc(N(C)C)cc3)c2c1 returned Vif-A3G inh 3.5µM and GRP78 ERSR act inactive.
`CCN(Cc1ccc(Br)s1)C(=O)c1cnccn1` gave LDHA inh inactive.
For O=C(C1CCN(S(=O)(=O)c2cccc3nsnc23)CC1)N1CCCCC1 the results were Vif-A3F inh inactive, LDHA inh inactive, Vif-A3G inh inactive, pAkt inh inactive, PINK1 expr mod inactive and GRP78 ERSR act inactive.
For CC(C)Cc1nc(Cn2cc(S(=O)(=O)N3CCCC3)ccc2=O)no1 the results were LDHA inh inactive.
For Cc1ccc(OC(C)C(=O)Nc2nonc2-c2ccc(Br)cc2)cc1C (stereo not drawn) the results were LDHA inh inactive and PINK1 expr mod 22.4µM.
CC(=O)NC(c1cccs1)c1cc(F)c2cccnc2c1O (stereo not drawn) was read as Vif-A3F inh 10µM, LDHA inh inactive, Vif-A3G inh inconclusive, PINK1 expr mod inactive and GRP78 ERSR act inactive.

Compound activity (PubChem)
